Measured values as given in ChEMBL document CHEMBL2218924, “A broad activity screen in support of a chemogenomic map for kinase signalling research and drug discovery” (Biochem J, 2013).

Tests used:
[1] = biological target: SRSF protein kinase 3 (Homo sapiens) (UniProt Q9UPE1); conditions: at 1 µM
[2] = biological target: T1, Serine/threonine-protein kinase 4 (Homo sapiens) (UniProt Q13043); conditions: at 1 µM
T1 sequence (whole entry): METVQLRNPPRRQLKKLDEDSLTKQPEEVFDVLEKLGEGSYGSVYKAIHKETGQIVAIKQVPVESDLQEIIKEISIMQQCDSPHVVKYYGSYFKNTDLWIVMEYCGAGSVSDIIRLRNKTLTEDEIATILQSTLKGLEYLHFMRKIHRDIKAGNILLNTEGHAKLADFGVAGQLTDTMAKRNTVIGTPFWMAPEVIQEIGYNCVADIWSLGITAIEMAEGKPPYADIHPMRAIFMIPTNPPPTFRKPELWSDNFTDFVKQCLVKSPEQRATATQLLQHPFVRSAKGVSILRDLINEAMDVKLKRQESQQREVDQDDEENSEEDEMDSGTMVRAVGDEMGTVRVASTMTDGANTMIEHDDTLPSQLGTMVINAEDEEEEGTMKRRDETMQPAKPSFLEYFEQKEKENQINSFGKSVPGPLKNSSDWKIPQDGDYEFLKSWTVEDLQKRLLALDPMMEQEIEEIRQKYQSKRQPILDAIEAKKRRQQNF

[3] = biological target: T1, Serine/threonine-protein kinase 4 (Homo sapiens); conditions: at 10 µM
[4] = biological target: Serine/threonine-protein kinase 24 (Homo sapiens) (UniProt Q9Y6E0); conditions: at 10 µM
Sequence of Serine/threonine-protein kinase 24 (Homo sapiens) (Q9Y6E0 whole entry, looked up): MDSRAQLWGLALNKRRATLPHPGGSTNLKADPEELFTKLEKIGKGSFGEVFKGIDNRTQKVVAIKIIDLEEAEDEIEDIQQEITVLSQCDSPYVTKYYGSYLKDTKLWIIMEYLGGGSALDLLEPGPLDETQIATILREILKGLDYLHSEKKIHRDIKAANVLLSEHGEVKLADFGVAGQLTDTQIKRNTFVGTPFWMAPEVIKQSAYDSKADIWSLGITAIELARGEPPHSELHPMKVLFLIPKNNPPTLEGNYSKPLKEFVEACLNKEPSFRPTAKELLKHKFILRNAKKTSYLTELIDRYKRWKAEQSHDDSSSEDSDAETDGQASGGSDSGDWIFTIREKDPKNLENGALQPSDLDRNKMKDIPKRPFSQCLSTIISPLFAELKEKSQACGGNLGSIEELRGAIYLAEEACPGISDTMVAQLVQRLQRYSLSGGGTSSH

[5] = biological target: T2, Tyrosine-protein kinase Mer (Homo sapiens) (UniProt Q12866); conditions: at 1 µM
T2 sequence (whole entry): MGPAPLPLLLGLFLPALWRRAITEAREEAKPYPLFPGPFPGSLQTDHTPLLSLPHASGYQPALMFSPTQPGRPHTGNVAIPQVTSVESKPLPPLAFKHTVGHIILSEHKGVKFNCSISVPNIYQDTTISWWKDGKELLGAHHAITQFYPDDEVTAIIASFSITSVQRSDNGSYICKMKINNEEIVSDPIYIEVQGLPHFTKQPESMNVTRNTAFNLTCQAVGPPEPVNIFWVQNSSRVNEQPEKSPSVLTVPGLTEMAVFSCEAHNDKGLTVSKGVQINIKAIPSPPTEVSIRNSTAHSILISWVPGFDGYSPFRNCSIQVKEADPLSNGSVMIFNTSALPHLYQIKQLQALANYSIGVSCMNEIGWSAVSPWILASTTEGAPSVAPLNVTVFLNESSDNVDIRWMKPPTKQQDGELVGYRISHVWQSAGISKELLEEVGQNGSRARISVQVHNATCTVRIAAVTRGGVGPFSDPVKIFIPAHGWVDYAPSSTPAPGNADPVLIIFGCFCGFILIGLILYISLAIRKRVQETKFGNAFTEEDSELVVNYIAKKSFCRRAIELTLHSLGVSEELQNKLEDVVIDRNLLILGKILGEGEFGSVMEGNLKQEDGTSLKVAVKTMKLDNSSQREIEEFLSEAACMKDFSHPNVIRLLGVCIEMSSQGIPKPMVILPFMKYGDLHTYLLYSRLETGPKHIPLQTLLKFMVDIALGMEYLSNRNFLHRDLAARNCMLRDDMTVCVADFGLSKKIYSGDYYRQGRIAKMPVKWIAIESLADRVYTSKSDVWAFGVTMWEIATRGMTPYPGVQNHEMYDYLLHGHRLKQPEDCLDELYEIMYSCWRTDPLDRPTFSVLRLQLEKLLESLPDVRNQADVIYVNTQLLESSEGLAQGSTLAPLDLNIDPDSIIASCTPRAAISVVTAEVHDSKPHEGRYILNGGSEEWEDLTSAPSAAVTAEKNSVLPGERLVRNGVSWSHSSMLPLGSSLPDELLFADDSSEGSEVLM

[6] = biological target: T3, Muscle, skeletal receptor tyrosine-protein kinase (Homo sapiens) (UniProt O15146); conditions: at 1 µM
T3 sequence (whole entry): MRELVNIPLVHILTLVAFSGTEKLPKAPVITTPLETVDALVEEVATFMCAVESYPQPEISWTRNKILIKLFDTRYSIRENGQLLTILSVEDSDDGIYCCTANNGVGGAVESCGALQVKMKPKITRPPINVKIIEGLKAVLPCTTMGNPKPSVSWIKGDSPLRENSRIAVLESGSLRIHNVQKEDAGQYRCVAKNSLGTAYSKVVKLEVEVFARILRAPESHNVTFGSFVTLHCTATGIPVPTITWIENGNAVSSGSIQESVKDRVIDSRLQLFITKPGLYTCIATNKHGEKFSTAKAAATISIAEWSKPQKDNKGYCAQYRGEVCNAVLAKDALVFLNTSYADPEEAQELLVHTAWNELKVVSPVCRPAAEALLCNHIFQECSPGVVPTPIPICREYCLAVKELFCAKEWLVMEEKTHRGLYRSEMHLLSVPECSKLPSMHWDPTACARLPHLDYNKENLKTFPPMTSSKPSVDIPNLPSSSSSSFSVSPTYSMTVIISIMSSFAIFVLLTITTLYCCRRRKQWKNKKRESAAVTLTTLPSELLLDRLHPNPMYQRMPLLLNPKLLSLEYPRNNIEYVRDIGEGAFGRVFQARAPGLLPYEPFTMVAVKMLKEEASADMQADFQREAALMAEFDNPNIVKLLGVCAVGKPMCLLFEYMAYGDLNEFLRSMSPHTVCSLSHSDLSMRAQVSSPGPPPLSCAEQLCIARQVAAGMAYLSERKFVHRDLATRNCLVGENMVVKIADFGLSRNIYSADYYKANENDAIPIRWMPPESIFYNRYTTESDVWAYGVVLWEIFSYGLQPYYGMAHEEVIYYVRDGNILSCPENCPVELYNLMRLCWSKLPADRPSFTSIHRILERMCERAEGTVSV

[7] = biological target: T3, Muscle, skeletal receptor tyrosine-protein kinase (Homo sapiens); conditions: at 10 µM
[8] = biological target: T4, Serine/threonine-protein kinase Nek11 (Homo sapiens) (UniProt Q8NG66); conditions: at 10 µM
T4 sequence (whole entry): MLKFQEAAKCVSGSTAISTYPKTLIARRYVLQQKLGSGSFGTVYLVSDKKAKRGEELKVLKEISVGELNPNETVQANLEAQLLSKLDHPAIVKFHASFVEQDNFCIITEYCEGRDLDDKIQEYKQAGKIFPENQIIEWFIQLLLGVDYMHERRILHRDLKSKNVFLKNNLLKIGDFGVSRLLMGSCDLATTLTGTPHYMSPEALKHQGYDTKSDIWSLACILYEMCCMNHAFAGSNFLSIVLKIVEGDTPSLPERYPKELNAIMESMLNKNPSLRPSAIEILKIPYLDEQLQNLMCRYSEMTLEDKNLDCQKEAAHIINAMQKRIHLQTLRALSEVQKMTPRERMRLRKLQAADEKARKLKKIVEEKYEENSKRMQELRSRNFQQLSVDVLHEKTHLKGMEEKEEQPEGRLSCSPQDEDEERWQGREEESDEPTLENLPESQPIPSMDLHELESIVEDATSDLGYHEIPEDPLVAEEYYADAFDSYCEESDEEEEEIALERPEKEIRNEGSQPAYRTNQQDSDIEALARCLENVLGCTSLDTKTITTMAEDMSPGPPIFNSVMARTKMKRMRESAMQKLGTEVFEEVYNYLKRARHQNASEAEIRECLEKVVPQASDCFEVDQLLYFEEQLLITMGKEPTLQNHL

[9] = biological target: Ribosomal protein S6 kinase alpha-4 (Homo sapiens) (UniProt O75676); conditions: at 1 µM
Sequence of Ribosomal protein S6 kinase alpha-4 (Homo sapiens) (O75676 whole entry, looked up): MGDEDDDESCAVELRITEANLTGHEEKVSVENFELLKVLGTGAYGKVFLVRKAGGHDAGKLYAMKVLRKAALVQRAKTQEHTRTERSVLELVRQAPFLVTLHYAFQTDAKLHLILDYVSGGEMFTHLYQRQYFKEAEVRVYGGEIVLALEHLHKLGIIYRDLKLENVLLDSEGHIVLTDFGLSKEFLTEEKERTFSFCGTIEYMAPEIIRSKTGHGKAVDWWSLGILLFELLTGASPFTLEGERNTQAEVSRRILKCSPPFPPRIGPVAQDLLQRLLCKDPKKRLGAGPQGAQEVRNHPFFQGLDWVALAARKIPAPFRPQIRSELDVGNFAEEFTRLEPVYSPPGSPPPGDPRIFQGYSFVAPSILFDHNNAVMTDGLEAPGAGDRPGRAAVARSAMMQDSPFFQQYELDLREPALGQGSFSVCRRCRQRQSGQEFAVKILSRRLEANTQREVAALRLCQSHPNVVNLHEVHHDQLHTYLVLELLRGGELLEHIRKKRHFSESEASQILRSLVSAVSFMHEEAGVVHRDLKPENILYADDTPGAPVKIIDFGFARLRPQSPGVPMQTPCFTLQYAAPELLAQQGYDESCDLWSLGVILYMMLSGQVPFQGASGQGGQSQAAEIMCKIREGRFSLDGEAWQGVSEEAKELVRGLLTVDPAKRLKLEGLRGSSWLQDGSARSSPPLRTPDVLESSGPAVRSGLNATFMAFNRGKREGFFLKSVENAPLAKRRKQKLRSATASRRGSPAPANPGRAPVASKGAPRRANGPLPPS

[10] = biological target: Ribosomal protein S6 kinase alpha-4 (Homo sapiens) (UniProt O75676); conditions: at 10 µM
[11] = biological target: SRSF protein kinase 3 (Homo sapiens) (UniProt Q9UPE1); conditions: at 10 µM
[12] = biological target: T5, Serine/threonine-protein kinase 3 (Homo sapiens) (UniProt Q13188); conditions: at 1 µM
T5 sequence (whole entry): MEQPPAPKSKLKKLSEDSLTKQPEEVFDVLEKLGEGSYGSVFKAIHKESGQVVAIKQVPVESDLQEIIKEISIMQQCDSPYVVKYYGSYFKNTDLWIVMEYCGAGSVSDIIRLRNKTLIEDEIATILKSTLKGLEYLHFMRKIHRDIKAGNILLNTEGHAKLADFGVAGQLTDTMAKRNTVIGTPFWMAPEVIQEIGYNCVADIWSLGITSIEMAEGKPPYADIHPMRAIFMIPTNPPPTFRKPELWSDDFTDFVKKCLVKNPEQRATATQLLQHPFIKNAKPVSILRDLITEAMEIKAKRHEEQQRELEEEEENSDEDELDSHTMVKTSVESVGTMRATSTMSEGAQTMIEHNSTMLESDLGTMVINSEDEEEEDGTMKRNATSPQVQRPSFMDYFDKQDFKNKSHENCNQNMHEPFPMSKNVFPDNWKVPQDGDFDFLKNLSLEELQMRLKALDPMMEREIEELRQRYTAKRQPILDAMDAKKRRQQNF

[13] = biological target: T5, Serine/threonine-protein kinase 3 (Homo sapiens); conditions: at 10 µM
[14] = biological target: Serine/threonine-protein kinase 24 (Homo sapiens) (UniProt Q9Y6E0); conditions: at 1 µM
[15] = biological target: T2, Tyrosine-protein kinase Mer (Homo sapiens); conditions: at 10 µM
[16] = biological target: Hepatocyte growth factor receptor (Homo sapiens) (UniProt P08581); conditions: at 1 µM
Sequence of Hepatocyte growth factor receptor (Homo sapiens) (P08581 whole entry): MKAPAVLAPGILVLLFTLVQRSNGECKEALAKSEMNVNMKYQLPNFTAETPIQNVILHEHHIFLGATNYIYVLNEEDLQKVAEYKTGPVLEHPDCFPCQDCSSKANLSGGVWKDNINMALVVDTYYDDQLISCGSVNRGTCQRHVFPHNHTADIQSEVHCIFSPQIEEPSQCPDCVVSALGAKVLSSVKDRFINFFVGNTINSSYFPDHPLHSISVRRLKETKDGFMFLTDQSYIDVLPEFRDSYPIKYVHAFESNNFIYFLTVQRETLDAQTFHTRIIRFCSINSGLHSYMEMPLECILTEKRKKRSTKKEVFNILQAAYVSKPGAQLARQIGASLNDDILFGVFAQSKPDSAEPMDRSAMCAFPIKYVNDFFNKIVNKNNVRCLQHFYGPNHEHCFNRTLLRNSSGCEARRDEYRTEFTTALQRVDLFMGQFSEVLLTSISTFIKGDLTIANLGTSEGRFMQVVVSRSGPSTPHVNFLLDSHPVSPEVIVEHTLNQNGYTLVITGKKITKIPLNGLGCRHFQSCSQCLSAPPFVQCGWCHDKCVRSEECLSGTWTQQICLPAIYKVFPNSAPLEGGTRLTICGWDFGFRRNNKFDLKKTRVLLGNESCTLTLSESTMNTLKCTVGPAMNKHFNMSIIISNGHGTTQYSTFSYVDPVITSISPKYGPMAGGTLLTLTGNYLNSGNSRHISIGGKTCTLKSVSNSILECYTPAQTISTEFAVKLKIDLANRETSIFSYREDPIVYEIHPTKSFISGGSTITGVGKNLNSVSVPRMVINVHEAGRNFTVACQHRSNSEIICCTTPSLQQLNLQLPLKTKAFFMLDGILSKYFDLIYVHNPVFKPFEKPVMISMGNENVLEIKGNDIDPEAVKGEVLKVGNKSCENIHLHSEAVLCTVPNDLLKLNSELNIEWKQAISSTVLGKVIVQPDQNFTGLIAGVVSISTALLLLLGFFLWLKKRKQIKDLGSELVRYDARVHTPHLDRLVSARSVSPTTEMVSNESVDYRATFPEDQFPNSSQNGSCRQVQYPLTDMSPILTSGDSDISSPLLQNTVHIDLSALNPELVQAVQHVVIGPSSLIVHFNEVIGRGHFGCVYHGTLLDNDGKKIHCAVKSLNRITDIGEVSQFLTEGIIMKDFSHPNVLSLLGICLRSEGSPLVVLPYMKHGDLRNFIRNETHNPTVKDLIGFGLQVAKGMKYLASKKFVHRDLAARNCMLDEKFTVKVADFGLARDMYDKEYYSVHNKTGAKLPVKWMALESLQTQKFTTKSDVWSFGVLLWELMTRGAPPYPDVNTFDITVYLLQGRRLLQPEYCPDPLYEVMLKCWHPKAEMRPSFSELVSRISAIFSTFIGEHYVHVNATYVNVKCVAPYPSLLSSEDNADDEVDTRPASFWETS

[17] = biological target: Hepatocyte growth factor receptor (Homo sapiens) (UniProt P08581); conditions: at 10 µM
[18] = biological target: MAP kinase-interacting serine/threonine-protein kinase 2 (Homo sapiens) (UniProt Q9HBH9); conditions: at 1 µM
Sequence of MAP kinase-interacting serine/threonine-protein kinase 2 (Homo sapiens) (Q9HBH9 whole entry, looked up): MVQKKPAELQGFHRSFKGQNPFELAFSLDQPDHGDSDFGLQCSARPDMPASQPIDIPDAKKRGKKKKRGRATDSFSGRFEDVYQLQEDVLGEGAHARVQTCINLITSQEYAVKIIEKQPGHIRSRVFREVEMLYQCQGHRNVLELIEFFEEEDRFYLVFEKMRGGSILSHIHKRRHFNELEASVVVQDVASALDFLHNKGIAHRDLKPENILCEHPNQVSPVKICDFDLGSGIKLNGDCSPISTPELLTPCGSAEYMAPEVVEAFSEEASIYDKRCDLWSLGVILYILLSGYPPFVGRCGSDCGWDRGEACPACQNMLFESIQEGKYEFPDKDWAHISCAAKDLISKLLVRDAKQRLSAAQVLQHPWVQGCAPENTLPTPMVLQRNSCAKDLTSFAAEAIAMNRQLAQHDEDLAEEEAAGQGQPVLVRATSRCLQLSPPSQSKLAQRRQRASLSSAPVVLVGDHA

[19] = biological target: MAP kinase-interacting serine/threonine-protein kinase 2 (Homo sapiens) (UniProt Q9HBH9); conditions: at 10 µM
[20] = biological target: T4, Serine/threonine-protein kinase Nek11 (Homo sapiens); conditions: at 1 µM

Sequence of SRSF protein kinase 3 (Homo sapiens) (Q9UPE1 whole entry): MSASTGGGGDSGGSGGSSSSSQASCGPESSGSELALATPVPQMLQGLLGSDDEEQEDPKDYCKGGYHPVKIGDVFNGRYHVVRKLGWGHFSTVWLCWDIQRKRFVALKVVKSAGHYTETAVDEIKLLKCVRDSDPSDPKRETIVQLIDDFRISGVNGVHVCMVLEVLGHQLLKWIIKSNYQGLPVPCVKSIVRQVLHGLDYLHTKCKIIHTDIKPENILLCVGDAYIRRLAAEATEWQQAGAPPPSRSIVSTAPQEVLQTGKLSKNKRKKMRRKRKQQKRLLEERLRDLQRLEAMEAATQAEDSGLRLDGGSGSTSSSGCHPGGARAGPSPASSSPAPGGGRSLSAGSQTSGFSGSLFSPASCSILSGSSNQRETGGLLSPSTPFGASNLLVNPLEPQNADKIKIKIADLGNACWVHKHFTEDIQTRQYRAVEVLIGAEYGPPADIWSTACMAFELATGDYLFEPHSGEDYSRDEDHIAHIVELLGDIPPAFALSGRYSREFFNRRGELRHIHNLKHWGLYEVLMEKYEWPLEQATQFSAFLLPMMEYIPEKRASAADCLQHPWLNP

| Structure (SMILES) | residual activity [1] | residual activity [2] | residual activity [3] | residual activity [4] | residual activity [5] | residual activity [6] | residual activity [7] | residual activity [8] | residual activity [9] | residual activity [10] | residual activity [11] | residual activity [12] | residual activity [13] | residual activity [14] | residual activity [15] | residual activity [16] | residual activity [17] | residual activity [18] | residual activity [19] | residual activity [20] |
| --- | --- | --- | --- | --- | --- | --- | --- | --- | --- | --- | --- | --- | --- | --- | --- | --- | --- | --- | --- | --- |
| CC(C)(C)c1cc(C=C(C#N)C#N)cc(Br)c1O | 105% | 104% | 119% | 100% | 116% | 121% | 72% | 109% | – | – | – | – | – | – | – | – | – | – | – | – |
| CN[C@@H]1C[C@H]2O[C@@](C)([C@@H]1OC)n1c3ccccc3c3c4c(c5c6ccccc6n2c5c31)C(=O)NC4 | – | – | – | – | – | – | – | – | 1% | -1% | 40% | – | – | – | – | – | – | – | – | – |
| O=[N+]([O-])/C=C/c1ccc2c(c1)OCO2 | 120% | 101% | – | 75% | 106% | 127% | 114% | 106% | 90% | 101% | 93% | 104% | 91% | 77% | 108% | 111% | 96% | 116% | 105% | 90% |
| N/C(=N\[N+](=O)[O-])N/N=C\c1ccc(-c2cccc([N+](=O)[O-])c2)o1 | – | – | – | 79% | – | 93% | 91% | 72% | 97% | 84% | – | – | – | 98% | – | – | – | – | – | 73% |
| COC(=O)[C@@]1(O)C[C@H]2O[C@]1(C)n1c3ccccc3c3c4c(c5c6ccccc6n2c5c31)C(=O)NC4 | 11% | 5% | 1% | 0% | 2% | 18% | 2% | 9% | -1% | 0% | 2% | 2% | 1% | 14% | 0% | 6% | 13% | 0% | 0% | 34% |
| c1cc(-c2cnn3cc(-c4ccc(OCCN5CCCCC5)cc4)cnc23)ccn1 | – | – | – | – | 33% | 18% | 1% | – | 103% | 70% | – | – | – | – | 3% | – | – | 56% | 24% | – |
| O=C1c2ccccc2-c2nc3nnnn3nc21 | 107% | 108% | 110% | – | 124% | 131% | 105% | – | 108% | 108% | 83% | – | – | – | 103% | 127% | 133% | 100% | 75% | – |
| CC(C)[C@H](CO)Nc1nc(Nc2cccc(Cl)c2)c2ncn(C(C)C)c2n1 | 73% | 63% | 30% | 20% | 26% | 48% | 5% | 38% | 95% | 62% | 17% | – | – | 58% | 0% | 83% | 73% | – | 98% | 59% |
| CCn1cnc2c(Nc3cccc(Cl)c3)nc(N[C@@H]3CCCC[C@@H]3N)nc21 | 95% | 64% | 47% | 59% | 8% | 61% | 13% | 55% | 79% | 60% | 71% | – | 70% | 78% | -1% | – | 72% | 97% | 70% | 68% |
| O=c1[nH]c2ccccc2n1C1CCN(Cc2ccc(-c3nc4cc5[nH]cnc5cc4nc3-c3ccccc3)cc2)CC1 | 112% | 102% | 80% | 80% | 112% | 105% | 84% | 88% | 106% | 96% | 91% | 106% | 80% | 72% | 51% | 93% | 88% | 97% | 67% | 75% |
